Drawing on ChEMBL document CHEMBL2218924, “A broad activity screen in support of a chemogenomic map for kinase signalling research and drug discovery” (Biochem J, 2013), this text covers residual activity for 35 compounds.

Chain of Protein kinase C theta type (Homo sapiens) (Q04759 whole entry, looked up): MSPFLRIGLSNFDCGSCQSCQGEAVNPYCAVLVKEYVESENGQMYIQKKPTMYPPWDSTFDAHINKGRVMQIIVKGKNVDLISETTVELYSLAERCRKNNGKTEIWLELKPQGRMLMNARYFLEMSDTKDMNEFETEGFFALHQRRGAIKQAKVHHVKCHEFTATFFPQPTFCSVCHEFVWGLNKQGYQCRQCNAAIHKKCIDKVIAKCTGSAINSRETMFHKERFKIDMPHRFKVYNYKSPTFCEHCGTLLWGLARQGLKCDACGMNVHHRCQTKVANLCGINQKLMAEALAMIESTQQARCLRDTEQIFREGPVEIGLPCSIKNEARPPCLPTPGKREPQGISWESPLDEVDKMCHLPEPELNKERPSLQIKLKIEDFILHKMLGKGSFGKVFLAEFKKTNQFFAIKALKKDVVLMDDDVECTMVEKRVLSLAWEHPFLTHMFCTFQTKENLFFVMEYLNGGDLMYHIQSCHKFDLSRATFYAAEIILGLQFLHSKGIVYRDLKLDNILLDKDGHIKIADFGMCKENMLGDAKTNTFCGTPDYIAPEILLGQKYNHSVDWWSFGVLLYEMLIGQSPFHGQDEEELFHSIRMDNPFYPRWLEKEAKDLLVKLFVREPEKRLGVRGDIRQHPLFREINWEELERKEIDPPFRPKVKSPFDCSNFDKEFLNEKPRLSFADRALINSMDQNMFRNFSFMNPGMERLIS

The first assay concerns the target Protein kinase C theta type (Homo sapiens) (UniProt Q04759). Particulars: at 1 µM; call rule not given here.
Take `O=c1cc(-c2cccc3c2Sc2ccccc2S3)oc(N2CCOCC2)c1`: the residual activity was 97%.

For `Cc1nc2cc3nc(-c4cccs4)cnc3cc2n1C`, the residual activity was determined as 110%.

As for `O=C1c2ccccc2-[n+]2ccc3c([nH]c4ccccc43)c21`, the residual activity was found to be 93%.

Consider `COc1cccc(-c2cc(=O)c3ccccc3o2)c1N`, for which the residual activity amounted to 92%.

As to `O=C1NC(=O)c2cc(Nc3ccc(F)cc3)c(Nc3ccc(F)cc3)cc21`, the residual activity was 87%.

As for `Cc1nc(-c2ccccc2)c(-c2ccncc2)o1`, the residual activity stood at 107%.

Consider `Cn1cnc2cc3c(Nc4cccc(Br)c4)ncnc3cc21`, for which the residual activity was determined as 99%.

`CC[n+]1c(/C=C/N(C)c2ccccc2)n(-c2ccccc2)c2ccc(-c3nc4ccccc4s3)cc21`: the residual activity came to 96%.

With `N#C/C(=C(\N)Sc1ccc(N)cc1)c1ccccc1C(F)(F)F`, the residual activity was 84%.

For `COc1ccc(C(=O)Nc2sc3c(c2C(N)=O)CCCC3)cc1OC`, the residual activity is 89%.

As for `CC(C)n1cnc2/c(=N/c3cccc(Cl)c3)nc(NCCO)[nH]c21`, the residual activity stood at 69%.

For the compound `CO[C@H]1[C@@H](OC)C[C@H](C)[C@@H](OC)C2=CC(=O)C=C(NC(=O)/C(C)=C/C=C/[C@H](OC)[C@@H](OC(N)=O)/C(C)=C/[C@@H]1C)C2=O`, the residual activity amounted to 100%.

Take `O=C1NC(=O)/C(=C\c2ccc3nccnc3c2)S1`: the residual activity is 102%.

Consider `Cc1ccc(S(=O)(=O)/C=C/C#N)cc1`, for which the residual activity was 97%.

For `O=C1NC(=O)/C(=C/c2ccc3c(c2)OC(F)(F)O3)S1`, the residual activity came out at 109%.

`CCOc1cc2ncnc(Nc3cccc(Br)c3)c2cc1OCC`: the residual activity was found to be 116%.

A further assay has the same target. Particulars: at 10 µM.
In the case of `COc1ccc(CNc2nc(N(CCO)CCO)nc3c2ncn3C(C)C)cc1`, the residual activity was 5%.

On to `O=Nc1c(-c2c(O)[nH]c3ccccc23)[nH]c2ccccc12`, for which the residual activity turned out to be 55%.

For the compound `O=c1c2ccccc2[nH]c(=S)n1CCN1CCC(=C(c2ccc(F)cc2)c2ccc(F)cc2)CC1`, the residual activity stood at 109%.

As to `c1ccc(-c2n[nH]cc2-c2ccnc3ccccc23)nc1`, the residual activity was 86%.

As for `Cn1nc2c3c(cccc31)C(=O)c1ccccc1-2`, the residual activity was 86%.

With `CC#CC(=O)Nc1cc2c(Nc3ccc(F)c(Cl)c3)ncnc2cn1`, the residual activity came to 96%.

`CNc1cc2c(Nc3cccc(Br)c3)ncnc2cn1`: the residual activity was 94%.

Turning to `NC(=O)c1ccc2[nH]c(-c3ccc(Oc4ccc(Cl)cc4)cc3)nc2c1`, the residual activity is 105%.

Consider `CCN(CC)CCCCN1c2ccccc2Oc2ccc(Cl)cc21`, for which the residual activity was 90%.

`CN(C)c1ccc(/C=C2\C(=O)Nc3ccccc32)cc1`: the residual activity is 85%.

For `COc1cc2ncnc(N3CCN(C(=O)Nc4ccc(Oc5ccccc5)cc4)CC3)c2cc1OC`, the residual activity came to 108%.

In the case of `Oc1c2ccccc2c2c3c(cccc13)N=N2`, the residual activity came out at 76%.

On to `CC(=O)c1ccc(N2CCOCC2)cc1O`, for which the residual activity worked out at 102%.

`Oc1ccc(-c2nc(-c3ccc(F)cc3)c(-c3ccncc3)[nH]2)cc1`: the residual activity was found to be 75%.

Consider `Cc1ccc(NC2=CC(=O)c3sc(C)nc3C2=O)cc1`, for which the residual activity worked out at 87%.

`Cn1cc(/C=C2\C(=O)Nc3ccc(S(N)(=O)=O)cc32)c2ccccc21`: the residual activity came to 49%.

`CC(C)n1cnc2c(NCc3ccccc3)nc(NCCCO)nc21`: the residual activity was found to be 94%.

As to `Cc1cncc2cccc(S(=O)(=O)N3CCCN(C(=O)CN)C[C@H]3C)c12`, the residual activity turned out to be 3%.

Take `Ic1cccc(CSc2nnc(-c3ccncc3)o2)c1`: the residual activity turned out to be 58%.

For the compound `O=c1cc(-c2cccc3c2Sc2ccccc2S3)oc(N2CCOCC2)c1`, the residual activity came to 91%.

For `Cc1nc2cc3nc(-c4cccs4)cnc3cc2n1C`, the residual activity came to 110%.

Regarding `O=C1c2ccccc2-[n+]2ccc3c([nH]c4ccccc43)c21`, the residual activity turned out to be 99%.

With `COc1cccc(-c2cc(=O)c3ccccc3o2)c1N`, the residual activity amounted to 97%.

Turning to `O=C1NC(=O)c2cc(Nc3ccc(F)cc3)c(Nc3ccc(F)cc3)cc21`, the residual activity came to 62%.

`Cc1nc(-c2ccccc2)c(-c2ccncc2)o1`: the residual activity amounted to 103%.

Take `Cn1cnc2cc3c(Nc4cccc(Br)c4)ncnc3cc21`: the residual activity is 100%.

For the compound `CC[n+]1c(/C=C/N(C)c2ccccc2)n(-c2ccccc2)c2ccc(-c3nc4ccccc4s3)cc21`, the residual activity was determined as 84%.

For `N#C/C(=C(\N)Sc1ccc(N)cc1)c1ccccc1C(F)(F)F`, the residual activity came to 77%.

For `COc1ccc(C(=O)Nc2sc3c(c2C(N)=O)CCCC3)cc1OC`, the residual activity is 84%.

For `CC(C)n1cnc2/c(=N/c3cccc(Cl)c3)nc(NCCO)[nH]c21`, the residual activity stood at 35%.

Turning to `CO[C@H]1[C@@H](OC)C[C@H](C)[C@@H](OC)C2=CC(=O)C=C(NC(=O)/C(C)=C/C=C/[C@H](OC)[C@@H](OC(N)=O)/C(C)=C/[C@@H]1C)C2=O`, the residual activity is 98%.

For `O=C1NC(=O)/C(=C\c2ccc3nccnc3c2)S1`, the residual activity stood at 81%.

With `Cc1ccc(S(=O)(=O)/C=C/C#N)cc1`, the residual activity turned out to be 77%.

Take `O=C1NC(=O)/C(=C/c2ccc3c(c2)OC(F)(F)O3)S1`: the residual activity came to 100%.

Turning to `CCOc1cc2ncnc(Nc3cccc(Br)c3)c2cc1OCC`, the residual activity is 106%.

The next assay deals with T1, Protein kinase C iota type (Homo sapiens) (UniProt P41743).
T1 sequence (whole entry): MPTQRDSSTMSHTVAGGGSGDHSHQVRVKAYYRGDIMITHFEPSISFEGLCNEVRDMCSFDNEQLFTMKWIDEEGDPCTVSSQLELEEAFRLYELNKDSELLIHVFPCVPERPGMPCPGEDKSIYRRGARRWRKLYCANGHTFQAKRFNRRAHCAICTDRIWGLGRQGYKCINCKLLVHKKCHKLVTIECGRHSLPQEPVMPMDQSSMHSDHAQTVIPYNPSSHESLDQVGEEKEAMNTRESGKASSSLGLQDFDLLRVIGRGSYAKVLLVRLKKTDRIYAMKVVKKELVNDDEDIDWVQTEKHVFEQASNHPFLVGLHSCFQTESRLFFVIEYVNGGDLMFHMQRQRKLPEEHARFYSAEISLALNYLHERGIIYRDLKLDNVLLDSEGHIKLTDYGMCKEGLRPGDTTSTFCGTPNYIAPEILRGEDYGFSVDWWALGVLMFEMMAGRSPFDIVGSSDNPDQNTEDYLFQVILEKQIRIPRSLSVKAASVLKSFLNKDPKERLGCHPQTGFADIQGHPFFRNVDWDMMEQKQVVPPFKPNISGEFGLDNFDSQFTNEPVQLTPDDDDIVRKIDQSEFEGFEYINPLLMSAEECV
Particulars: at 1 µM.
As to `COc1ccc(CNc2nc(N(CCO)CCO)nc3c2ncn3C(C)C)cc1`, the residual activity was 112% (inactive).

Turning to `O=Nc1c(-c2c(O)[nH]c3ccccc23)[nH]c2ccccc12`, the residual activity was 96% (inactive).

Consider `O=c1c2ccccc2[nH]c(=S)n1CCN1CCC(=C(c2ccc(F)cc2)c2ccc(F)cc2)CC1`, for which the residual activity was 109% (inactive).

For `c1ccc(-c2n[nH]cc2-c2ccnc3ccccc23)nc1`, the residual activity was 81% (inactive).

`Cn1nc2c3c(cccc31)C(=O)c1ccccc1-2`: the residual activity was 105% (inactive).

With `CC#CC(=O)Nc1cc2c(Nc3ccc(F)c(Cl)c3)ncnc2cn1`, the residual activity is 87% (inactive).

Take `CNc1cc2c(Nc3cccc(Br)c3)ncnc2cn1`: the residual activity was 94% (inactive).

Regarding `NC(=O)c1ccc2[nH]c(-c3ccc(Oc4ccc(Cl)cc4)cc3)nc2c1`, the residual activity is 107% (inactive).

As to `CCN(CC)CCCCN1c2ccccc2Oc2ccc(Cl)cc21`, the residual activity was 94% (inactive).

Consider `CN(C)c1ccc(/C=C2\C(=O)Nc3ccccc32)cc1`, for which the residual activity was 92% (inactive).

Regarding `COc1cc2ncnc(N3CCN(C(=O)Nc4ccc(Oc5ccccc5)cc4)CC3)c2cc1OC`, the residual activity is 90% (inactive).

Turning to `Oc1c2ccccc2c2c3c(cccc13)N=N2`, the residual activity is 117% (inactive).

Turning to `CC(=O)c1ccc(N2CCOCC2)cc1O`, the residual activity was 84% (inactive).

As for `Oc1ccc(-c2nc(-c3ccc(F)cc3)c(-c3ccncc3)[nH]2)cc1`, the residual activity is 109% (inactive).

As to `Cc1ccc(NC2=CC(=O)c3sc(C)nc3C2=O)cc1`, the residual activity was 106% (inactive).

For the compound `Cn1cc(/C=C2\C(=O)Nc3ccc(S(N)(=O)=O)cc32)c2ccccc21`, the residual activity was 110% (inactive).

For `CC(C)n1cnc2c(NCc3ccccc3)nc(NCCCO)nc21`, the residual activity is 109% (inactive).

For the compound `Cc1cncc2cccc(S(=O)(=O)N3CCCN(C(=O)CN)C[C@H]3C)c12`, the residual activity is 82% (inactive).

`Ic1cccc(CSc2nnc(-c3ccncc3)o2)c1`: the residual activity is 109% (inactive).

On to `O=c1cc(-c2cccc3c2Sc2ccccc2S3)oc(N2CCOCC2)c1`, for which the residual activity is 117% (inactive).

In the case of `Cc1nc2cc3nc(-c4cccs4)cnc3cc2n1C`, the residual activity is 97% (inactive).

As to `O=C1c2ccccc2-[n+]2ccc3c([nH]c4ccccc43)c21`, the residual activity is 100% (inactive).

Take `COc1cccc(-c2cc(=O)c3ccccc3o2)c1N`: the residual activity is 114% (inactive).

As for `O=C1NC(=O)c2cc(Nc3ccc(F)cc3)c(Nc3ccc(F)cc3)cc21`, the residual activity was 91% (inactive).

As to `Cc1nc(-c2ccccc2)c(-c2ccncc2)o1`, the residual activity was 108% (inactive).

With `Cn1cnc2cc3c(Nc4cccc(Br)c4)ncnc3cc21`, the residual activity is 103% (inactive).

For `CC[n+]1c(/C=C/N(C)c2ccccc2)n(-c2ccccc2)c2ccc(-c3nc4ccccc4s3)cc21`, the residual activity is 93% (inactive).

As to `N#C/C(=C(\N)Sc1ccc(N)cc1)c1ccccc1C(F)(F)F`, the residual activity is 106% (inactive).

`COc1ccc(C(=O)Nc2sc3c(c2C(N)=O)CCCC3)cc1OC`: the residual activity was 89% (inactive).

As for `CC(C)n1cnc2/c(=N/c3cccc(Cl)c3)nc(NCCO)[nH]c21`, the residual activity is 110% (inactive).

Consider `CO[C@H]1[C@@H](OC)C[C@H](C)[C@@H](OC)C2=CC(=O)C=C(NC(=O)/C(C)=C/C=C/[C@H](OC)[C@@H](OC(N)=O)/C(C)=C/[C@@H]1C)C2=O`, for which the residual activity is 92% (inactive).

`O=C1NC(=O)/C(=C\c2ccc3nccnc3c2)S1`: the residual activity was 89% (inactive).

As to `Cc1ccc(S(=O)(=O)/C=C/C#N)cc1`, the residual activity was 109% (inactive).

Take `O=C1NC(=O)/C(=C/c2ccc3c(c2)OC(F)(F)O3)S1`: the residual activity is 90% (inactive).

As for `CCOc1cc2ncnc(Nc3cccc(Br)c3)c2cc1OCC`, the residual activity is 87% (inactive).
